Here are results for 14 compounds from PubChem BioAssay (NCI).

Some test systems named below: K-562 leukemia; MDA-MB-231 breast; RXF 393 renal; SF-268 CNS; SF-295 CNS; SF-539 CNS; UACC-257 melanoma; M14 melanoma; HCT-15 colon; SNB-75 CNS; SNB-19 CNS; U251 CNS; PC-3 prostate; UACC-62 melanoma; SK-MEL-28 melanoma; DU-145 prostate; MALME-3M melanoma; HT29 colon; SK-MEL-5 melanoma; LOX IMVI melanoma.
Test in all cases: NCI-60 one-dose screen, 48 h (100 = growth as untreated, 0 = no growth, -100 = all killed)
Details in all cases: 10 µM unless noted

Each structure is given as a SMILES string. This is part of a sample that, as a whole, favours compounds with a hit. Of some 83,000 tested, about 20% had one in any assay.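 Single-dose data. Exposure time 48 hours. Values below 10 considered active.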 Values without a mark were called inactive. Calls of active or inactive are those of the source.

For the compound `COC(=O)c1ccc(Cn2cnc3c(N)ncnc32)cc1`, the growth in the test on K-562 leukemia was 89.4%; in the test with MDA-MB-231 breast it was 87.7%; in the test on RXF 393 renal, 102%; in the test with SF-268 CNS, 114%; in the test with SF-295 CNS it was 109%; with SF-539 CNS, 92.1%. Besides, the growth with UACC-257 melanoma is 116%; in the test with M14 melanoma, 110%; in the test with HCT-15 colon, 99.8%; in the test on SNB-75 CNS, 86.7%; with SNB-19 CNS, 104%; in the test on U251 CNS, 111%. For the same compound, the growth is 111% with PC-3 prostate, 102% in the test with UACC-62 melanoma and 104% in the test on SK-MEL-28 melanoma.
`CC(C)CSc1nc(N)nc2c1ncn2C1OC(CO)C(O)C1O` (stereo not drawn): the growth in the test on DU-145 prostate is 115%; in the test with MALME-3M melanoma, 99.5%; with MDA-MB-231 breast, 104%; in the test with RXF 393 renal, 98.7%; in the test with SF-268 CNS, 99.9%; in the test on SF-295 CNS, 72.3%. Also, the growth is 94.7% in the test on SF-539 CNS; 104% in the test with UACC-257 melanoma; 116% with M14 melanoma; 92.7% with HCT-15 colon; 103% with HT29 colon; 101% with SNB-75 CNS. Further, the growth with U251 CNS is 101%; with SK-MEL-5 melanoma, 96.5%; in the test on UACC-62 melanoma, 92.8%; in the test on LOX IMVI melanoma, 95.3%; in the test with SK-MEL-28 melanoma, 112%.
On to `COc1ccc(O)c(N=Nc2nccs2)c1`, for which the growth was 94.9% in the test with DU-145 prostate; 102% in the test with MALME-3M melanoma; 39.3% in the test on MDA-MB-231 breast; 87.9% in the test on RXF 393 renal; 67.9% in the test with SF-268 CNS; 103% with SF-295 CNS. Moreover, the growth was 96.8% in the test on SF-539 CNS; 93.7% with UACC-257 melanoma; 105% in the test with M14 melanoma; 67.3% in the test with HCT-15 colon; 91% in the test with SNB-75 CNS; 94.9% with SNB-19 CNS. The growth in the test on U251 CNS was 54.4%; with PC-3 prostate, 67.3%; with UACC-62 melanoma it was 89.8%; in the test with LOX IMVI melanoma it was 60.9%; in the test on SK-MEL-28 melanoma, 115%.
Turning to `COc1cc2nnc3c4cccnc4[nH]c3c2cc1OC`, the growth with DU-145 prostate was 37.6%; with MALME-3M melanoma, -3.59% (active); in the test with MDA-MB-231 breast, 45.9%; in the test with SF-268 CNS, 19.4%; with SF-295 CNS, 67.4%; in the test with SF-539 CNS it was 54.9%. Further, the growth in the test with UACC-257 melanoma is -33.4% (active); in the test on M14 melanoma it was 81.2%; in the test on HCT-15 colon, 16%; in the test on HT29 colon it was -2.61% (active); in the test with SNB-75 CNS, 51.2%; with SNB-19 CNS, 75.7%. Further, the growth in the test with U251 CNS is 1.26% (active); with SK-MEL-5 melanoma, 93.5%; in the test on UACC-62 melanoma, 30.8%; in the test on LOX IMVI melanoma it was 12.8%; in the test on SK-MEL-28 melanoma it was 47.6%.
Consider `COc1ccc(CN2c3ccccc3Oc3ccccc32)cc1F`, for which the growth was 95.9% in the test on DU-145 prostate; 59.2% in the test with MALME-3M melanoma; 53.1% in the test with MDA-MB-231 breast; 84.5% with RXF 393 renal; 84.7% in the test with SF-268 CNS; 33% with SF-295 CNS. Moreover, the growth in the test on SF-539 CNS is 64.7%; with UACC-257 melanoma it was 58.9%; in the test on M14 melanoma it was 33.6%; with HCT-15 colon it was 47.4%; with HT29 colon it was 11.2%; in the test on SNB-75 CNS it was 47.9%. For the same compound, the figures for the growth in the test on U251 CNS, in the test on PC-3 prostate and with LOX IMVI melanoma were 39.5%, 64.8% and 59%, respectively.
Take `Clc1ccc2c(NCCCCNc3nc(N4CCCCC4)nc4ccccc34)ccnc2c1`: the growth in the test with DU-145 prostate was 27.6%; in the test with MALME-3M melanoma, -81.8% (active); in the test on MDA-MB-231 breast, -51.3% (active); in the test on RXF 393 renal it was -62.8% (active); in the test on SF-268 CNS, 19.9%; in the test on SF-295 CNS, -54.8% (active). For the same compound, the growth with SF-539 CNS was -86.7% (active); in the test on UACC-257 melanoma, -83.5% (active); with M14 melanoma, -84.6% (active); in the test with HCT-15 colon, -38.2% (active); with HT29 colon it was -14.2% (active); in the test on SNB-75 CNS, -59.5% (active). Also, the growth with SNB-19 CNS was 18.6%; in the test with PC-3 prostate, 25.6%; with UACC-62 melanoma, -86.9% (active); in the test on LOX IMVI melanoma it was -73.8% (active); in the test on SK-MEL-28 melanoma it was -71.1% (active).
Turning to `FC(F)(F)Oc1ccc2nc3nc4ccc[nH]c4cc3c2c1`, the growth in the test on DU-145 prostate was 87.7%; in the test with MALME-3M melanoma, 93%; in the test with MDA-MB-231 breast, 74.2%; with RXF 393 renal it was 76.7%; in the test on SF-268 CNS, 82.3%; in the test with SF-295 CNS, 98.2%. For the same compound, the growth in the test on SF-539 CNS was 84.8%; in the test with UACC-257 melanoma, 103%; with M14 melanoma, 96.2%; in the test with HCT-15 colon, 87%; in the test with SNB-75 CNS, 61.7%; with SNB-19 CNS, 58.3%. The growth in the test with U251 CNS was 65.6%; in the test with PC-3 prostate, 80%; with UACC-62 melanoma, 81%; in the test with LOX IMVI melanoma, 80%; with SK-MEL-28 melanoma, 94.6%.
For the compound `NC(=NCCCOc1ccc(Cl)cc1)Nc1ccc(C(F)(F)F)cc1`, the growth in the test with DU-145 prostate was 20.4%; with MALME-3M melanoma it was -49.3% (active); in the test with MDA-MB-231 breast, 10.1%; in the test with RXF 393 renal, 71.4%; in the test on SF-268 CNS, 46%; in the test with SF-295 CNS, 43.9%. Further, the growth with SF-539 CNS was 48.7%; with UACC-257 melanoma, 11.7%; in the test with M14 melanoma, -47.8% (active); in the test on HCT-15 colon it was 54%; in the test on HT29 colon it was 3.11% (active); in the test with SNB-75 CNS, 35.4%. The growth is 33% in the test on U251 CNS, 26.9% in the test on PC-3 prostate and 9.81% (active) in the test on LOX IMVI melanoma.
`Oc1ccc(N=Cc2ccccc2O)cc1`: the growth was 103% with DU-145 prostate; 73.6% with MALME-3M melanoma; 99.7% in the test on MDA-MB-231 breast; 93.4% in the test on SF-268 CNS; 107% in the test on SF-295 CNS; 79.9% in the test with SF-539 CNS. The growth is 94.2% with M14 melanoma; 120% with HCT-15 colon; 99% in the test on HT29 colon; 89.1% with SNB-75 CNS; 93.1% in the test with SNB-19 CNS; 83.3% in the test on U251 CNS. In addition, the growth in the test on SK-MEL-5 melanoma was 92.3%; with UACC-62 melanoma, 96.8%; in the test on LOX IMVI melanoma it was 104%; in the test on SK-MEL-28 melanoma it was 127%.
Consider `OCCN1CCN(c2nc(Nc3ccc(-c4nc5ccccc5[nH]4)cc3)c3cn[nH]c3n2)CC1`, for which the growth in the test with DU-145 prostate was -87.1% (active); in the test on MALME-3M melanoma, -74.2% (active); with MDA-MB-231 breast, -77% (active); in the test with RXF 393 renal it was -93.6% (active); in the test with SF-268 CNS it was -80.9% (active); with SF-295 CNS, -96% (active). Also, the growth in the test on SF-539 CNS was -85.4% (active); with UACC-257 melanoma, -89% (active); in the test with M14 melanoma, -78.3% (active); in the test on HCT-15 colon, -78.9% (active); in the test with HT29 colon, -91.4% (active); in the test on SNB-75 CNS it was -96.6% (active). Moreover, the growth in the test with SNB-19 CNS was -76.7% (active); with PC-3 prostate, -76.1% (active); in the test with LOX IMVI melanoma it was -89.2% (active).
As to `CC(=O)OCCC/C(=C/c1cc2ccccc2c2ccccc12)[N+](=O)[O-]`, the growth with DU-145 prostate was -100% (active); with MALME-3M melanoma it was -71% (active); in the test with MDA-MB-231 breast, -54.3% (active); in the test with SF-268 CNS, -89.6% (active); with SF-295 CNS, 7.66% (active); in the test with SF-539 CNS, -100% (active). Besides, the growth with M14 melanoma is -69.9% (active); with HCT-15 colon, -81.8% (active); with HT29 colon, -44.7% (active); in the test on SNB-75 CNS, -93.6% (active); with SNB-19 CNS, -91.1% (active); with U251 CNS it was -95.4% (active). Further, the growth with SK-MEL-5 melanoma is -100% (active); with UACC-62 melanoma, -90.2% (active); in the test with LOX IMVI melanoma, -70.6% (active); with SK-MEL-28 melanoma it was -99.5% (active).
Take `CC(=O)Oc1ccc(Cl)cc1CN(C(C)=O)C1CCCCC1`: the growth in the test on DU-145 prostate is 125%; in the test with MALME-3M melanoma it was 111%; in the test with MDA-MB-231 breast, 105%; with RXF 393 renal, 101%; in the test on SF-268 CNS, 100%; in the test with SF-539 CNS it was 111%. In addition, the growth with UACC-257 melanoma is 81.3%; in the test with M14 melanoma, 109%; in the test on HCT-15 colon, 101%; with HT29 colon it was 107%; in the test with SNB-75 CNS, 93.7%; in the test with SNB-19 CNS, 95.7%. The growth was 95.9% in the test on U251 CNS; 101% with SK-MEL-5 melanoma; 86.8% in the test on UACC-62 melanoma; 114% in the test with LOX IMVI melanoma; 106% with SK-MEL-28 melanoma.
On to `CCCCn1cnc2c(Sc3c([N+](=O)[O-])ncn3C)nc(N)nc21`, for which the growth is 99.6% in the test with DU-145 prostate; 93.9% in the test with MALME-3M melanoma; 97.9% in the test with MDA-MB-231 breast; 102% in the test on RXF 393 renal; 102% in the test on SF-268 CNS; 105% in the test on SF-539 CNS. For the same compound, the growth was 84.1% in the test on UACC-257 melanoma; 102% with M14 melanoma; 91.6% with HCT-15 colon; 99.7% with HT29 colon; 84.3% with SNB-75 CNS; 96.3% in the test with SNB-19 CNS. The growth in the test on U251 CNS was 101%; in the test on SK-MEL-5 melanoma, 103%; in the test on UACC-62 melanoma it was 88.9%; in the test on LOX IMVI melanoma, 107%; in the test with SK-MEL-28 melanoma it was 98.8%.
As for `CN(C)c1ccc(N=Nc2ccccn2)c(O)c1`, the growth in the test with DU-145 prostate is 21.6%; with MALME-3M melanoma it was 13.8%; with MDA-MB-231 breast, 36.7%; in the test with RXF 393 renal, 46.3%; in the test on SF-268 CNS, 14.6%; with SF-295 CNS it was 19.9%. Besides, the growth with SF-539 CNS is 0.733% (active); with UACC-257 melanoma it was -9.35% (active); in the test with M14 melanoma it was -2.06% (active); with HCT-15 colon, 31.6%; with HT29 colon, 24.1%; in the test on SNB-75 CNS, 42.7%. Besides, the growth in the test on U251 CNS was 11.7%; in the test on PC-3 prostate, 33.8%; in the test on UACC-62 melanoma, -28.3% (active); with LOX IMVI melanoma it was 8.14% (active); in the test on SK-MEL-28 melanoma it was 32.8%.
